Reference: PubChem BioAssay (EPA / NIEHS)
Inconclusive results are not listed. Active and inactive are the calls of the source. The calls were made as follows, unless noted: active = hit-call score of the fitted dose curve at least 0.9, where 1 is the maximum; inactive = score below 0.9.

Key:
[1] = target: Paired box protein Pax-6 (Homo sapiens) (UniProt P26367); test: ATG_Pax6_CIS: Attagene CIS-FACTORIAL HepG2 Assay for human Paired Box 6 (PAX6) (AID 2282956); conditions: HepG2 CIS-FACTORIAL PAX6 reporter transcription, RNA readout; actives raise or lower the signal
Summary of the method: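 Readout: reporter transcript fluorescence after RT-PCR and capillary electrophoresis. Cells: HepG2, transiently transfected with cis-regulated MRTUs. Exposure 24 h. Gain or loss of signal fitted bidirectionally relative to DMSO.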

[2] = ATG_PXRE_CIS: Attagene CIS-FACTORIAL HepG2 Assay for human Pregnane X Receptor Element (PXRE) (AID 2282957); conditions: HepG2 Attagene CIS-FACTORIAL PXRE reporter, mRNA; actives raise or lower the signal
Summary of the method: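 Bidirectional activity, baselined to DMSO, derived from reporter mRNA fluorescence (RT-PCR plus capillary electrophoresis) in HepG2 cells bearing cis-promoter reporter units, 24 h exposure.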

[3] = ATG_PPRE_CIS: Attagene CIS-FACTORIAL HepG2 Assay for human Peroxisome Proliferator-activated Response Element (PPRE) (AID 2282958); conditions: HepG2 PPRE cis-element reporter, Attagene transcription factor profiling; actives raise or lower the signal
Summary of the method: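 Read-out: fluorescent reporter mRNA fragments resolved by capillary electrophoresis after RT-PCR. HepG2 cells carried transiently transfected PPRE-driven cis reporter constructs and were dosed for 24 h; gain or loss of signal fitted relative to DMSO.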

[4] = ATG_RORE_CIS: Attagene CIS-FACTORIAL HepG2 Assay for human RAR-related Orphan Receptor Element (RORE) (AID 2282959); conditions: HepG2 Attagene cis-factorial RORE reporter, mRNA; actives raise or lower the signal
Summary of the method: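 Readout: fluorescent reporter mRNA by RT-PCR plus capillary electrophoresis, 24 h after dosing transfected HepG2 cells. Endogenous transcription factor activity on a cis promoter element is measured. Gain or loss of signal fitted against DMSO.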

[5] = ATG_Sox_CIS: Attagene CIS-FACTORIAL HepG2 Assay for human SRY-box transcription factor (SOX) (AID 2282960); conditions: HepG2 Attagene cis-factorial SOX reporter, mRNA; actives raise or lower the signal
Summary of the method: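 Read-out: fluorescent RT-PCR products of SOX1-linked reporter transcripts resolved by capillary electrophoresis, fitted bidirectionally against DMSO. Transiently transfected HepG2 cells, 24 h after chemical exposure, endogenous transcription factor activity.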

[6] = target: Transcription factor Sp1 (Homo sapiens) (UniProt P08047); test: ATG_Sp1_CIS: Attagene CIS-FACTORIAL HepG2 Assay for human Specificity Protein 1 (Sp1) (AID 2282961); conditions: HepG2 Sp1 cis-reporter transcription, actives raise or lower the signal
Summary of the method: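 Read-out: fluorescence of 6-FAM-labeled, HpaI-digested RT-PCR products separated by capillary electrophoresis. HepG2 cells carried transfected cis-element reporter units and were exposed to chemicals for 24 h; gain or loss of signal fitted relative to DMSO.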

[7] = ATG_SREBP_CIS: Attagene CIS-FACTORIAL HepG2 Assay for human Sterol Regulatory Element Binding (SREBP) (AID 2282962); conditions: HepG2 Attagene cis-factorial SREBP reporter, mRNA; actives raise or lower the signal
Summary of the method: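 Readout: fluorescent reporter-transcript peaks resolved by capillary electrophoresis after RT-PCR. Cells were human HepG2 carrying transfected cis-promoter reporter constructs, dosed for 24 h. Gain or loss of signal was fitted against DMSO controls.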

[8] = target: Signal transducer and activator of transcription 3 (Homo sapiens) (UniProt P40763); test: ATG_STAT3_CIS: Attagene CIS-FACTORIAL HepG2 Assay for human Signal Transducer and Activator of Transcription 3 (STAT3) (AID 2282963); conditions: HepG2, Attagene cis-factorial STAT3 reporter transcription; actives raise or lower the signal
Summary of the method: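 Uses human liver HepG2 transiently carrying cis-regulated reporter transcription units. Following 24 h dosing, reporter mRNA induction was detected by RT-PCR and capillary electrophoresis, analysed bidirectionally versus DMSO.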

[9] = ATG_TA_CIS: Attagene CIS-FACTORIAL HepG2 Assay for human TA Basal Promoter (AID 2282964); conditions: HepG2 Attagene CIS-factorial TA basal promoter reporter; actives raise or lower the signal
Summary of the method: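 Transfected HepG2, 24 h compound exposure; RNA → RT-PCR → FAM primer extension → HpaI cut → CE fluorescence. Gain/loss-of-signal fitted against DMSO negative control. Background-control readout.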

[10] = ATG_TCF_b_cat_CIS: Attagene CIS-FACTORIAL HepG2 Assay for human T-Cell-Factor with beta-catenin (TCF/b-cat) (AID 2282965); conditions: HepG2 TCF/beta-catenin cis-reporter transcription, actives raise or lower the signal
Summary of the method: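 Using capillary electrophoresis as the read-out, labelled reporter cDNA fragments from transiently transfected HepG2 were sized and quantified. Exposure lasted 24 hours; activity in either direction was referenced to DMSO.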

[11] = ATG_TAL_CIS: Attagene CIS-FACTORIAL HepG2 Assay for human TAL Basal Promoter (AID 2282966); conditions: HepG2 Attagene cis-factorial TAL promoter reporter; actives raise or lower the signal;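 also: background control endpoint measuring basal TAL promoter reporter mRNA not a specific factor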
Summary of the method: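 Human hepatoma HepG2 cells, transfected with promoter-regulated reporter units, were treated 24 h. Reporter transcript levels, measured through RT-PCR and capillary electrophoresis, were fitted for gain or loss relative to DMSO.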

[12] = target: Estrogen receptor (Homo sapiens) (UniProt P03372); test: ATG_ERa_TRANS: Attagene TRANS-FACTORIAL HepG2 Assay for human Estrogen Receptor alpha (ERa) (AID 2282970; active = hit-call score of the fitted dose curve at least 0.9, where 1 is the maximum); conditions: HepG2 Attagene TRANS ERa GAL4 reporter, mRNA
Summary of the method: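 Signal derives from fluorescence of labelled reporter PCR fragments separated by capillary electrophoresis. HepG2 cells transiently carrying multiple GAL4-UAS reporter units were treated 24 hours, and induction above DMSO baseline was fitted as activity.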

[13] = target: X-box-binding protein 1 (Homo sapiens) (UniProt P17861); test: ATG_Xbp1_CIS: Attagene CIS-FACTORIAL HepG2 Assay for human X-box Binding Protein 1 (XBP1) (AID 2282972); conditions: HepG2 XBP1 cis-element reporter, Attagene multiplex; actives raise or lower the signal
Summary of the method: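 Read-out: fluorescent reporter mRNA fragments resolved by capillary electrophoresis after RT-PCR. Human HepG2 liver cells carried transfected cis-promoter reporter units and were exposed to chemicals for 24 hours. Gain or loss of signal fitted relative to DMSO baseline.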

[14] = ATG_M_19_TRANS: Attagene TRANS-FACTORIAL HepG2 Assay for M19 Transcription Factor (Internal Marker) (AID 2282974; active = hit-call score of the fitted dose curve at least 0.9, where 1 is the maximum); conditions: HepG2 Attagene TRANS-FACTORIAL M19 internal marker reporter
Summary of the method: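 24 h chemical exposure of transiently transfected HepG2 (MRTU library). RNA → oligo(dT) RT → PCR → 6-FAM labelling → HpaI cut → CE fluorescence. Positive-direction fit vs DMSO baseline; background internal-marker readout.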

[15] = ATG_TGFb_CIS: Attagene CIS-FACTORIAL HepG2 Assay for human Transforming Growth Factor (TGF) (AID 2282967); conditions: HepG2 Attagene CIS TGFb reporter, mRNA transcription; actives raise or lower the signal
Summary of the method: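 Readout: fluorescently labeled reporter cDNA fragments resolved by capillary electrophoresis after RT-PCR. Transfected HepG2 cells dosed for 24 h; endogenous TF activity at TGFB1-linked cis element; gain or loss fitted relative to DMSO.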

[16] = ATG_GAL4_TRANS: Attagene TRANS-FACTORIAL HepG2 Assay for GAL4 (Internal Marker) (AID 2282976; active = hit-call score of the fitted dose curve at least 0.9, where 1 is the maximum); conditions: HepG2 Attagene TRANS GAL4 internal marker reporter
Summary of the method: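 Liver HepG2 line bearing multiplexed GAL4-UAS reporter constructs; 24 h chemical treatment. Transcripts were quantified as fluorescent fragments on capillary electrophoresis after RT-PCR and HpaI cut, with activity fitted upward from DMSO.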

[17] = ATG_VDRE_CIS: Attagene CIS-FACTORIAL HepG2 Assay for human Vitamin D Receptor Element (VDRE) (AID 2282968); conditions: HepG2 VDRE cis-reporter transcription, actives raise or lower the signal
Summary of the method: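 Transfected HepG2 reporter cells, chemical treatment 24 h. RNA isolated, cDNA amplified with reporter-specific primers, products analysed by capillary electrophoresis. Endpoint fitted in both directions versus DMSO.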

Signal transducer and activator of transcription 3 (Homo sapiens), sequence (P40763 whole entry, looked up): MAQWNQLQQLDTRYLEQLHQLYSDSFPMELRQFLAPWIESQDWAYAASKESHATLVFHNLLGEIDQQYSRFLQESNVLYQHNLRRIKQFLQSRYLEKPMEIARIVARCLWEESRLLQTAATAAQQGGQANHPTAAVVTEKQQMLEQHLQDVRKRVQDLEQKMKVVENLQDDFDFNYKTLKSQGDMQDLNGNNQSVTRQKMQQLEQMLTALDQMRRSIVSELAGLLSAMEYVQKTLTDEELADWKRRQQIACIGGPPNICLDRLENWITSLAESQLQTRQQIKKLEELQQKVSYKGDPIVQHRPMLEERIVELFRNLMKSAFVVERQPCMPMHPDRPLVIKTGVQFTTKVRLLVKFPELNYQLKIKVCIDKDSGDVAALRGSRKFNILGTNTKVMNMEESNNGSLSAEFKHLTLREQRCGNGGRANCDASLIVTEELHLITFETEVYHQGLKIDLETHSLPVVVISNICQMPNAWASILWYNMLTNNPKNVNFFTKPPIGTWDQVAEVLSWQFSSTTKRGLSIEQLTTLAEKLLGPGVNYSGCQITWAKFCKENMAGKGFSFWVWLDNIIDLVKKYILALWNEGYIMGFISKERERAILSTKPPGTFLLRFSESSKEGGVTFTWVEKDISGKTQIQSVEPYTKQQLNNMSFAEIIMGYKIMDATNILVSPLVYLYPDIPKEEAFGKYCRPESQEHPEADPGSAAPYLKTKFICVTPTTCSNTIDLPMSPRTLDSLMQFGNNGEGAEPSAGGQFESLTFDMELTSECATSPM
Transcription factor Sp1 (Homo sapiens), sequence (P08047 whole entry, looked up): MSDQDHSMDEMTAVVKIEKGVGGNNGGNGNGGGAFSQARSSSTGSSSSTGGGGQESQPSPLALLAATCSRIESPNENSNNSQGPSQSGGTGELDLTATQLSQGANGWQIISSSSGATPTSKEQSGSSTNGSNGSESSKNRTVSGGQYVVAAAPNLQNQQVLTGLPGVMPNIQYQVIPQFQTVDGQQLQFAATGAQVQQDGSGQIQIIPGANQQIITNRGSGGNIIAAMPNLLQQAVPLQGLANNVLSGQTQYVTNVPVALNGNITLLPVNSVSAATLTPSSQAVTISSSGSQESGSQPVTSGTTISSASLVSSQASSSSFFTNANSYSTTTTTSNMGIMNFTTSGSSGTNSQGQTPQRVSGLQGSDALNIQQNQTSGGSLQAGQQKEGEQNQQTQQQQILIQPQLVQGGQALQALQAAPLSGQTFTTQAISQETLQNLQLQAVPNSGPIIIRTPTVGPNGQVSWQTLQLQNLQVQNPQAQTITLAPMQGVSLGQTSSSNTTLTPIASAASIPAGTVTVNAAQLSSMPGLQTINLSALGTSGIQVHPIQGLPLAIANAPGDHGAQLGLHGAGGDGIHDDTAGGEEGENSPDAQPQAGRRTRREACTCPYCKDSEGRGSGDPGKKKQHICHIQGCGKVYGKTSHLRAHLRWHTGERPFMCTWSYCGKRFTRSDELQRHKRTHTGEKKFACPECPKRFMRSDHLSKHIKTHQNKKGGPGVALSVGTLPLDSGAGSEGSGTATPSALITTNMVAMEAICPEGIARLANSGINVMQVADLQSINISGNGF
Paired box protein Pax-6 (Homo sapiens), sequence (P26367 whole entry, looked up): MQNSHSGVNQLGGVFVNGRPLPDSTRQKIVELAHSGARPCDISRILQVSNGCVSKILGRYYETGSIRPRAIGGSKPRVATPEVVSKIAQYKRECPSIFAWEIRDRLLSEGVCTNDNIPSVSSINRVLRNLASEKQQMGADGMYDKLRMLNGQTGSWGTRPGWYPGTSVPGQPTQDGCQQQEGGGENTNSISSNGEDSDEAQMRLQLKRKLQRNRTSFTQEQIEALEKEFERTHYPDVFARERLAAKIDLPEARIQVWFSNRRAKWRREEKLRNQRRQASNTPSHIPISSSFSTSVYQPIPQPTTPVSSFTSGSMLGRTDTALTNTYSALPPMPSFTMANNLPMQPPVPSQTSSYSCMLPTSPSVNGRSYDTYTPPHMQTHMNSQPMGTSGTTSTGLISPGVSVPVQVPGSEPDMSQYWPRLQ
X-box-binding protein 1 (Homo sapiens), sequence (P17861 whole entry, looked up, the tested form may be a part): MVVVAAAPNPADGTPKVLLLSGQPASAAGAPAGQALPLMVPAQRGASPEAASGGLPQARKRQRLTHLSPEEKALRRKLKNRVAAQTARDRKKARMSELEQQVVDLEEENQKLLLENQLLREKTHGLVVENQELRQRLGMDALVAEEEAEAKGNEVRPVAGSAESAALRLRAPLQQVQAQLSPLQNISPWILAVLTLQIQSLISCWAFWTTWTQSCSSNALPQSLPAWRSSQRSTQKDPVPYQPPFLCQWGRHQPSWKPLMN
Estrogen receptor (Homo sapiens), sequence (P03372 whole entry, looked up, the tested form may be a part): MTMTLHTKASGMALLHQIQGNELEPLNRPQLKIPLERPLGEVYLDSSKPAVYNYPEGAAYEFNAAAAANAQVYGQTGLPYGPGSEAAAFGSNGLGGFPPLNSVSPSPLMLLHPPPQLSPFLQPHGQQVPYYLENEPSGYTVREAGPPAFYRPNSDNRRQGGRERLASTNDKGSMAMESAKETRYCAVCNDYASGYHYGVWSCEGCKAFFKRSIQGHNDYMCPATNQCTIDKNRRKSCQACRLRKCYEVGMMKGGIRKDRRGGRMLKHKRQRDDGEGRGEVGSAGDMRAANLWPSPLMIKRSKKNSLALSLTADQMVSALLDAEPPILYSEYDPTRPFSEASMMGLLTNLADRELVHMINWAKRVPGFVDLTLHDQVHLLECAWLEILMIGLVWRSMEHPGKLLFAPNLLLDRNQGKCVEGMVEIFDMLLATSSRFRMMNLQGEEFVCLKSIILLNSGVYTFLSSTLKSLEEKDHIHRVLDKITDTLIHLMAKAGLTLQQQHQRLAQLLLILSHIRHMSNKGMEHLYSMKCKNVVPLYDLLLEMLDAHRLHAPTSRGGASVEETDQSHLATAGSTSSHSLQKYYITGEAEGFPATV

| SMILES | outcome [1] | AC50 [2] | outcome [3] | outcome [4] | outcome [5] | outcome [6] | outcome [7] | outcome [8] | outcome [9] | outcome [10] | outcome [11] | outcome [12] | outcome [13] | outcome [14] | outcome [2] | outcome [15] | AC50 [12] | outcome [16] | outcome [17] |
| --- | --- | --- | --- | --- | --- | --- | --- | --- | --- | --- | --- | --- | --- | --- | --- | --- | --- | --- | --- |
| CC(C)CCCC(C)CC=O (stereo not drawn) | inactive | 65.1 µM (active) | inactive | inactive | inactive | inactive | inactive | inactive | inactive | inactive | inactive | inactive | inactive | inactive | – | – | – | – | – |
| CCCCCCCCCCOC(C)=O | inactive | – | inactive | inactive | inactive | inactive | inactive | inactive | inactive | – | inactive | – | – | inactive | inactive | inactive | 47.2 µM (active) | inactive | – |
| CO[Si](CCC1CCC2OC2C1)(OC)OC (stereo not drawn) | inactive | – | inactive | inactive | inactive | inactive | inactive | inactive | – | inactive | inactive | – | inactive | inactive | inactive | inactive | – | inactive | inactive |
